Screens deposited in PubChem by National Center for Advancing Translational Sciences (NCATS).
A selection: hits, their analogues and other compounds. The true share with any hit is near 13%.
Marburg entry inh – inhibitors of Marburg virus binding or cell entry | Marburg virus pseudotyped entry inhibition, cell reporter | Potency, µM (doses to about 37.8 µM), without a hit: top-dose activity change, negative = inhibition, hits mostly inhibitors | 1.8% of 300,000 active; calls by dose curve; tested in HEK293 cells; note: potency is the fitted concentration of half-maximal effect; % is set by controls: 0 for no effect and ±100 for the full control effect
CHX counter – counter-screen hit for Shiga toxin inhibitors, cycloheximide. cell reporter, cycloheximide protein synthesis inhibition counterscreen. 12% of 300,000 active. max response, %; in the data active = max response mostly above about 13%, no sharp cut-off; inactive = mostly below about 14%; note: read at 38.3 µM for the half of the compounds with a filed dose; 0% is about no effect
HCV inhibitor – HCV inhibition; Huh7.5.1 HCVcc-Cre infection, luciferase reporter, 44 h; Potency, µM (top dose mostly 41.8 µM), without a hit: top-dose activity change, negative = inhibition, most hits filed as inhibitors; 3.4% of 340,000 active; AID 651820; active = well fitted inhibition curve with a large enough effect; inconclusive = small, poorly fitted or top-dose-only effect, or another doubt; inactive = no such curve, though single readings can be large or run the other way; note: potency is the fitted concentration of half-maximal effect; % is set by controls: 0 for no effect and ±100 for the full control effect
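HCVcc-Cre virus at an moi near 0.5 was added right after compound to cells cultured 4 h from seeding (1,000 cells/well). Luciferase activity was determined 44 h later, 15 min after substrate addition at RT.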
Shiga inhibitor – inhibitors of Shiga toxin in Vero cells; AID 2315; 9.2% of 290,000 active; Vero cells, Shiga toxin protein synthesis inhibition reporter; inhibition, % at 38.7 µM; in the data active = inhibition mostly above about 28%, no sharp cut-off; inactive = mostly below about 43%; note: 0% is about no effect
FMDV inh – antivirals against foot and mouth disease virus; 1.2% of 410,000 active; Potency, µM (titrated, usually from 57.9 µM), for the others: top-dose activity change, negative = inhibition, usual class: inhibitors; AID 1159524; FMDV antiviral cell-based qHTS; calls by dose curve; tested in HEK293T cells; note: read-out not given here; potency is the fitted concentration of half-maximal effect; % is set by controls: 0 for no effect and ±100 for the full control effect; nearly all actives have a fitted effect of over 45% in size
LASV entry inh – Lassa virus entry inhibition; Potency, µM (titrated, usually from 37.9 µM), inactives show top-dose activity change, negative = inhibition, most hits filed as inhibitors; 1.2% of 300,000 active; Lassa virus pseudotype entry inhibition, cell reporter; calls by dose curve; tested in HEK293 cells; note: potency is the fitted concentration of half-maximal effect; % is set by controls: 0 for no effect and ±100 for the full control effect; nearly all actives have a fitted effect of over 50% in size
* marks the source's active call; other numbers are inactive results; ? = inconclusive; . = no result shown; + = active, no number; [ ] = dose if it differs, or a comment.

SMILES	Marburg entry inh	CHX counter	HCV inhibitor	Shiga inhibitor	FMDV inh	LASV entry inh
O=C1CCCC/C1=C/NCc1ccccc1	0%[46.1 µM]	12	14%	20	61%	10%
COc1ccc2c(Cl)c(C(=O)N/N=C/c3cccnc3)sc2c1	-26%[46.1 µM]	20*	5%	47*	10%	?
O=C(CC1CCCC1)Nc1cccc(Br)c1	?	17*	-8%	56*	26%	-22%[46.1 µM]
Cc1cc(=O)n2[nH]c(-c3ccsc3-n3c(C)ccc3C)cc2n1	.	33	-7%	9	-28%	.
O=C(NC(=S)Nc1cc([N+](=O)[O-])ccc1O)c1ccc2c(c1)OCO2	?	42*	-11%	83*	17%	?
CCOC(=O)c1c(NC(=O)CN2CCC(C)CC2)sc(C)c1C	-11%[46.1 µM]	6	16%	6	?	?
COc1ccccc1N1CCN(C(=O)C2CC(=O)N(c3ccccc3)C2)CC1 (stereo not drawn)	4%[46.1 µM]	-4	-1%	-3	-17%	0%
CC12Cc3cn[nH]c3C=C1CCC1C2CCC2(C)C1CCC2(C)O (stereo not drawn)	-12%[46.1 µM]	.	-7%	.	-14%	-10%[46.1 µM]
Cc1ccc(C)n1-c1nn(S(=O)(=O)c2cccc3cccnc23)c2cccc(F)c12	?	10	-2%	27	-1%	-17%
CCc1cc2c(=O)n(Cc3ccco3)c(SCC(=O)NCC3CCCO3)nc2s1 (stereo not drawn)	?	-3	10µM*	-2	25µM*	?
CC(=O)NCCNC(=O)c1cnn(-c2nccc(-c3cc(C)sc3C)n2)c1C	.	.	.	.	-8%	.
CCc1nc2c(sc3nc4c(cc32)COC(C)(C)C4)c(=O)n1Cc1ccccc1	?	-4	.	-2	20%	10%[14.3 µM]
Cn1c(=O)n(C)c2cc(NC(=O)CCc3ccccc3)c(Br)cc21	.	-3	-19%	6	-4%	.
CCc1ccc(C(=O)NCC2COc3ccccc3O2)o1 (stereo not drawn)	?	23*	1%	57*	7%	0%
O=C(C1COc2ccccc2O1)N1CCCC1 (stereo not drawn)	4%	15	0%	20	-15%	8%
Cc1ccc(NC(=O)c2ccc3oc(=O)c(S(=O)(=O)c4ccccc4)cc3c2)cc1C	0%[46.1 µM]	.	.	.	28µM*	18%[46.1 µM]
Cc1ccccc1NC(=S)NNC(=O)c1ccco1	16%[46.1 µM]	32*	13%	52*	19%	26%[46.1 µM]
CCc1ccc(S(=O)(=O)c2ccc(-n3nc(C)cc3N)cc2)cc1	-16%[46.1 µM]	-4	-15%	-12	-8%	6%[46.1 µM]
Cc1cccc(N2CCN(C(=O)c3cccn4c(=O)c5cc(Cl)ccc5nc34)CC2C)c1 (stereo not drawn)	.	.	.	.	-20%	1%[46.1 µM]
CN(CC1COCCO1)C(=O)c1cnn(-c2ncc3c(n2)-c2ccccc2CCC3)c1C1CC1 (stereo not drawn)	.	.	.	.	39%	.
CCOc1cc(/C=N/NC(=O)c2nn(C)cc2Br)ccc1OCc1ccccc1	20%	-2	?	27	-18%	-2%
O=C(NCCC1=CCCCC1)c1ccc(CN2CCOCC2)cc1	-11%	40*	5%	45*	-12%	?
CC(OC(=O)c1ccc(Cl)nc1)C(=O)NC1(C#N)CCCCC1 (stereo not drawn)	19%	.	40%	.	-14%	21%
O=C(Oc1ccc2c(c1)OCC2=O)c1ccccc1	3%	44*	6%	+	.	24%
Cc1cc(C)n2c(SCc3ccc(Br)cc3)nnc2n1	.	11*	?	35	18%	.
SMILES	Marburg entry inh	CHX counter	HCV inhibitor	Shiga inhibitor	FMDV inh	LASV entry inh
COc1cc(C(=O)O[C@@H]2CC3CC[C@]2(C)C3(C)C)ccc1O	.	23	.	29*	.	.
CCCC(=O)N1CCN(c2ccc([N+](=O)[O-])c(NC(C)c3ccccc3)c2)CC1 (stereo not drawn)	21%	-6	10%	-20	7%	-1%
C=CCNCC(=O)N1N=C(c2ccc3ccccc3c2)CC1c1ccc(OC)cc1 (stereo not drawn)	8.9µM*	2	?	26	-22%	0%
CCOc1ccccc1CC1C(=O)Nc2ccc(Br)cc21 (stereo not drawn)	?	.	.	.	?	-3%[46.1 µM]
Cc1nn(-c2ccc(N3CCCCC3)nn2)c(C)c1CCC(=O)Nc1cc(F)ccc1F	?	48*	?	45*	-11%	?
CCOc1ccc2nc(N3CCOCC3)nc(C)c2c1	?	53*	-15%	99*	30%	?
O=C(C1=C[C@@H](c2ccc(C(F)(F)F)cc2)C[C@@H](OCc2ccc(CO)cc2)O1)N1CCN(Cc2ccc3c(c2)OCO3)CC1	.	11	?	5	?	.
CCOC(=O)C1CCN(C(=O)CNC(=O)c2nn(-c3ccc(OC)c(Cl)c3)c(=O)c3ccccc23)CC1	?	25*	?	35	5%	?
Cc1cccc(NC(=O)c2ccccn2)c1C	?	32*	6%	77*	56%	?
O=C(NNC(=O)c1cc2ccccc2cc1O)Nc1ccccc1F	.	11	-11%	26	3%	.
COc1cc(/C=C/C(=O)c2ccc(Cl)s2)cc(OC)c1O	?	9	13µM*	5	13µM*	?
Clc1cccc(Cl)c1Cn1ccc(C2CC2)n1	15%[46.1 µM]	41*	5%	64*	31%	25%
CN1CCc2c(sc3c2C(=O)NC(c2ccc(C(C)(C)C)cc2)N3)C1 (stereo not drawn)	7%[46.1 µM]	.	.	.	-6%	14%[46.1 µM]
CN(C)CCCN(C(=O)C1=COCCO1)c1nc2ccc(Br)cc2s1	?	-1	13µM*	-6	-5%	-20%[46.1 µM]
Cn1c(SCC(=O)NCc2ccc3c(c2)OCO3)nc2c(c1=O)SCC2	10%	6	16%	-15	-24%	8%
c1ccc(CCNc2nc(-c3ccccn3)cs2)cc1	0%	40*	14%	86*	72%	?
Cc1ccc(C(=O)COc2nc(C)nc3ccccc23)cc1	7%[46.1 µM]	24*	9%	80*	18%	-14%
O=C(Nc1cccnc1)c1ccc(-c2ccccc2)cc1	.	33*	?	72*	40%	.
COc1ccc(/C=C/C(=O)NCCc2nc3ccccc3[nH]2)cc1	0%[14.2 µM]	16*	1%	20	10%	0%
CCCn1nc([N+](=O)[O-])c(C(C#N)c2nc3ccccc3o2)c(Cl)c1=O (stereo not drawn)	?	17	-7%	10	0%	?
COc1cc(C=O)ccc1OCCCCOc1ccccc1[N+](=O)[O-]	-13%	15*	-15%	35*	9%	4%
O=C(O)c1cc(S(=O)(=O)NCCCN2CCCC2=O)ccc1Cl	10%	.	16%	.	-10%	-4%
Cc1nn(-c2ccccc2)nc1C(=O)Nc1ccc2c(c1)OCCO2	?	-2	?	6	4%	24%[46.1 µM]
CC(C)CS(=O)(=O)c1oc(-c2ccc(F)cc2)nc1S(=O)(=O)c1ccccc1	?	.	.	.	25µM*	?
Cc1nnc(SCC2=C(C(=O)O)N3C(=O)C(NC(=O)Cn4ncc(Cl)c4C)C3SC2)s1 (stereo not drawn)	13%[46.1 µM]	-3	14%	-10	5%	-1%[46.1 µM]
CCOc1ncccc1C(=O)OCc1cc(=O)oc2c(C)c(C)ccc12	?	2	0%	-4	-2%	?
Cc1cc(CNC(=O)COc2ccc(F)cc2)c2ccccc2n1	.	0	1%	24	?	.
